Results reported in PubChem BioAssay (NCATS).
“And” between values parts separate entries of the source, which are not always exact repeats. Identical values can stand only once. Records with an inconclusive call do not appear. A call without a number means that no potency is given here. The source holds several records for some structures; these can differ, active in one and inactive in another. The source made the active and inactive calls. The call rests on the fitted dose curve; in most records, active means well fitted curve in the direction sought with a large enough effect; inconclusive means small, poorly fitted or top-dose-only effect, or another doubt; inactive means no such curve, though single readings can be large; an effect the other way counts as inactive or inconclusive.

Molecular target: Cytochrome P450 3A4 (Homo sapiens) (UniProt P08684)
Sequence (P08684 whole entry, looked up): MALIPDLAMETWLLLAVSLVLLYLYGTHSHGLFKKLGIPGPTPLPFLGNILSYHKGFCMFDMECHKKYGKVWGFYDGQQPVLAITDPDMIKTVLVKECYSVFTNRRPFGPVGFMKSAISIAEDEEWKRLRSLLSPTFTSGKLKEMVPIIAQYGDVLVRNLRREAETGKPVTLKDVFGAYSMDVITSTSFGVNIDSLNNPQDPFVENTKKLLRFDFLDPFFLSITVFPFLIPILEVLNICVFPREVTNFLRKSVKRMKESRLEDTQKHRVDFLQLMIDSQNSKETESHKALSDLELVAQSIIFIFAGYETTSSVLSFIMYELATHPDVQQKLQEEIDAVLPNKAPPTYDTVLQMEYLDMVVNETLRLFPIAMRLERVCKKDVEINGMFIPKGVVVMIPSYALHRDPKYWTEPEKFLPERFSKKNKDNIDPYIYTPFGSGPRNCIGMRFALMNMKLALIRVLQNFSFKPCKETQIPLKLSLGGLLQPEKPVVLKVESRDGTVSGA
Assay: qHTS Assay for Inhibitors and Substrates of Cytochrome P450 3A4 (AID 884); further: nearly all actives have a fitted effect of over 50% in size; further: potency means the concentration at half of the fitted maximal effect
Conditions: recombinant CYP3A4, Luciferin-PPXE luminescence; series mostly up to 57.1 µM
In short: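 Luminescent readout of luciferin produced by CYP3A4 (20 nM) dealkylation of Luciferin-PPXE, 25 uM (its KM). NADPH-driven reaction ran 60 min at RT after 10 min compound preincubation; data scaled to 57 uM ketoconazole as 100% inhibition.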
With `N.N.O=C(O)C1(C(=O)O)CCC1.[Pt]` the Potency was “inactive”.
In the case of `O=C(O)/C=C\C(=O)O`, the Potency is reported as “inactive”.
With `Nc1ccc([N+](=O)[O-])cc1O` the Potency was “inactive”.
In the case of `CC(C)NCC(O)COc1cccc2ccccc12` (centres undefined), the Potency is reported as “inactive”.
For `Nc1ccc(O)c([N+](=O)[O-])c1`, the Potency was “inactive”.
With `COC(=O)c1c(C)[nH]c(C)c1C(=O)c1ccccc1Cc1ccccc1` the Potency was 501 nM (active).
In the case of `c1cnc2c(c1)ccc1cccnc12`, the Potency is reported as “inactive”.
In the case of `O=C(O)c1cc(O)c(O)c(O)c1`, the Potency is reported as “inactive”.
For `c1ccc2sc(SSc3nc4ccccc4s3)nc2c1`, the Potency was “inactive”.
With `NCCO` the Potency was “inactive”.
With `CCCCCCCCCCCCCCCCCC(=O)O` the Potency was “inactive”.
For `N=C1N=C(N)c2cc3ccccc3cc21`, the Potency was “inactive”.
With `O=C(O)c1cc(=O)c2c(Cl)cc(Cl)cc2[nH]1` the Potency was “inactive”.
With `CN(C)c1ccc(N=NS(=O)(=O)O)cc1` the Potency was “inactive”.
For `CN(C)CCC(c1ccc(Cl)cc1)c1ccccn1` (centres undefined), the Potency was “inactive”.
For `Cn1cc(C2=C(c3ccc(Cl)cc3Cl)C(=O)NC2=O)c2ccccc21`, the Potency was 2000 nM (active).
In the case of `COc1cc(/C=C/C(=O)CC(=O)/C=C/c2ccc(O)c(OC)c2)ccc1O`, the Potency is reported as 12600 nM (active).
For `COc1cc(CNC(=O)CCCC/C=C/C(C)C)ccc1O`, the Potency was 2510 nM (active).

Molecular target: Cytochrome P450 3A4 (Homo sapiens) (UniProt P08684)
Assay: qHTS Assay for Activators of Cytochrome P450 3A4 (AID 885); further: nearly all actives have a fitted effect of over 65% in size
Conditions: recombinant CYP3A4, Luciferin-PPXE luminescence, 60 min; series mostly up to 57.1 µM
In short: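 Using 20nM recombinant human CYP3A4 in potassium phosphate (200mM), substrate Luciferin-PPXE at 25uM, luminescent luciferin detection followed a 60-min RT NADPH reaction; data scaled to 57 uM ketoconazole.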
For `O=c1[nH]c2cc([N+](=O)[O-])c([N+](=O)[O-])cc2[nH]c1=O`, the Potency was “inactive”.
In the case of `N.N.O=C(O)C1(C(=O)O)CCC1.[Pt]`, the Potency is reported as “inactive”.
For `Cc1ccc(O)c(N=Nc2ccccc2)n1`, the Potency was “inactive”.
In the case of `O=C(Nc1ccccc1)c1cc([N+](=O)[O-])ccc1Cl`, the Potency is reported as “inactive”.
In the case of `COC(=O)c1c(C)[nH]c(C)c1C(=O)c1ccccc1Cc1ccccc1`, the Potency is reported as “inactive”.
With `C#C[C@]1(O)CC[C@H]2[C@@H]3CCc4cc(O)ccc4[C@H]3CC[C@@]21C` the Potency was “inactive”.
In the case of `Nc1ccc(O)c(C(=O)O)c1`, the Potency is reported as “inactive”.
For `Cn1cc(C2=C(c3ccc(Cl)cc3Cl)C(=O)NC2=O)c2ccccc21`, the Potency was “inactive”.
For `COc1cc(/C=C/C(=O)CC(=O)/C=C/c2ccc(O)c(OC)c2)ccc1O`, the Potency was “inactive”.
With `COc1cc(CNC(=O)CCCC/C=C/C(C)C)ccc1O` the Potency was “inactive”.

Molecular target: Cytochrome P450 2D6 (Homo sapiens) (UniProt P10635)
Sequence (P10635 whole entry, looked up): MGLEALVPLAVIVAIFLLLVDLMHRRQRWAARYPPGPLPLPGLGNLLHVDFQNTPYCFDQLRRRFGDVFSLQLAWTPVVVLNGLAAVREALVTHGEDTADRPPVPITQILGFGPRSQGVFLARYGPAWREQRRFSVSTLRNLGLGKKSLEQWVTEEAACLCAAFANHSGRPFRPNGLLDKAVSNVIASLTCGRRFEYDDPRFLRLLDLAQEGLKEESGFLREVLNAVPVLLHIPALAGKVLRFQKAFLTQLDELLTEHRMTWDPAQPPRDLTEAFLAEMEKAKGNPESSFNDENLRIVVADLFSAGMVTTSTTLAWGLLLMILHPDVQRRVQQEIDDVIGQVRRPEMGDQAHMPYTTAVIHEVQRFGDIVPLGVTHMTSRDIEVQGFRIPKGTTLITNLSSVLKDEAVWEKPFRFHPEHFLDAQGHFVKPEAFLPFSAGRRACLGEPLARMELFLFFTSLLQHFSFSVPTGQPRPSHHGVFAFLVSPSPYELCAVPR
Assay: qHTS Assay for Inhibitors and Substrates of Cytochrome P450 2D6 (AID 891); further: nearly all actives have a fitted effect of over 60% in size; further: potency means the concentration at half of the fitted maximal effect
Conditions: recombinant CYP2D6, luciferin-ME EGE luminescence; series mostly up to 57.1 µM
In short: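 Luminescent read-out of luciferin formed by 5 nM human CYP2D6 demethylating 30 uM Luciferin-ME EGE (Km level) over 60 min at room temperature after NADPH regeneration addition. Data normalized to full inhibition by 1.43 uM quinidine.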
For `Oc1ccccc1O`, the Potency was “inactive”.
With `O=c1[nH]c2cc([N+](=O)[O-])c([N+](=O)[O-])cc2[nH]c1=O` the Potency was “inactive”.
With `Cc1ccc(O)c(N=Nc2ccccc2)n1` the Potency was 3.98 µM (active) and inactive.
With `O=C(Nc1ccccc1)c1cc([N+](=O)[O-])ccc1Cl` the Potency was “inactive”.
In the case of `c1cnc2c(c1)ccc1cccnc12`, the Potency is reported as “inactive”.
With `O=C(O)c1cc(=O)c2c(Cl)cc(Cl)cc2[nH]1` the Potency was “inactive”.

Molecular target: Cytochrome P450 2C19 (Homo sapiens) (UniProt P33261)
Sequence (P33261 whole entry, looked up): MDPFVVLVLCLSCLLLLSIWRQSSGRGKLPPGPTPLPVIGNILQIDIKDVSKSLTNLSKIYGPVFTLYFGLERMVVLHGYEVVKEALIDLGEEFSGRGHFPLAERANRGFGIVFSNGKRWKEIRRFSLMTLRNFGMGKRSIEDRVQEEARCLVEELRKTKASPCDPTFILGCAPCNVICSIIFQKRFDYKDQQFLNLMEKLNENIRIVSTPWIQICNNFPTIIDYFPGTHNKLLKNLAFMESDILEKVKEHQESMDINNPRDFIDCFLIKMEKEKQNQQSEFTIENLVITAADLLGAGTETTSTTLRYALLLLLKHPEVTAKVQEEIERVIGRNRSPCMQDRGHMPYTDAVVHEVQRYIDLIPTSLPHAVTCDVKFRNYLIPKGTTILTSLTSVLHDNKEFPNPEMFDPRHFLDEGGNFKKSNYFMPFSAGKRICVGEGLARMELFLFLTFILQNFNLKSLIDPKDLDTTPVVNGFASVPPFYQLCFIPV
Assay: qHTS Assay for Inhibitors and Substrates of Cytochrome P450 2C19 (AID 899); further: nearly all actives have a fitted effect of over 60% in size; further: potency means the concentration at half of the fitted maximal effect
Conditions: recombinant CYP2C19, luciferin-H EGE luminescence; series mostly up to 57.1 µM
In short: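 In 50mM KPO4, the reaction held 5nM enzyme and KM-level (10uM) Luciferin-H EGE; it ran 60 min at 37C after NADPH regeneration and a 10 min compound preincubation. Luminescence values were scaled to 57uM ketoconazole as complete inhibition.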
With `Oc1ccccc1O` the Potency was “inactive”.
For `O=c1[nH]c2cc([N+](=O)[O-])c([N+](=O)[O-])cc2[nH]c1=O`, the Potency was “inactive”.
With `N.N.O=C(O)C1(C(=O)O)CCC1.[Pt]` the Potency was 3.98 µM (active).
In the case of `Cc1ccc(O)c(N=Nc2ccccc2)n1`, the Potency is reported as 3.98 µM (active) and inactive.
With `O=C(Nc1ccccc1)c1cc([N+](=O)[O-])ccc1Cl` the Potency was “inactive and 794 nM (active)”.
For `COC(=O)c1c(C)[nH]c(C)c1C(=O)c1ccccc1Cc1ccccc1`, the Potency was 0.1 µM (active).
With `c1cnc2c(c1)ccc1cccnc12` the Potency was “inactive”.
With `O=C(O)c1cc(=O)c2c(Cl)cc(Cl)cc2[nH]1` the Potency was “inactive”.
For `Nc1ccc(O)c(C(=O)O)c1`, the Potency was 5.01 µM (active).

Tested on: not listed separately
Assay: Confirmation and Secondary Assay for Modulators of Hemoglobin Beta Chain Splicing at IVS2 654 locus (AID 910);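 further: per-well total GFP intensity by laser scanning cytometry after 2-day treatment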
Conditions: HeLa EGFP-654 splicing reporter, GFP fluorescence, 48 h; series mostly up to 46.1 µM
In short: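 HeLa cells stably carrying EGFP interrupted by mutant beta-globin IVS2-654 intron (CMV-driven) were treated with compound for 2 days at 37C; corrected splicing was scored as total peak GFP intensity per well (488 nm excitation, 500-520 nm emission).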
In the case of `N.N.O=C(O)C1(C(=O)O)CCC1.[Pt]`, the outcome is reported as “inactive”.
In the case of `O=C1CN(/N=C/c2ccc([N+](=O)[O-])o2)C(=O)N1`, the outcome is reported as “inactive”.
For `CC(C)NCC(O)COc1cccc2ccccc12` (centres undefined), the outcome was “inactive”.
For `O=C(O)c1cc(O)c(O)c(O)c1`, the outcome was “inactive”.
With `O=C(O)c1cc(=O)c2c(Cl)cc(Cl)cc2[nH]1` the outcome was “inactive”.
In the case of `S=c1[nH]c2ccccc2s1`, the outcome is reported as “inactive”.
For `COc1cc(CNC(=O)CCCC/C=C/C(C)C)ccc1O`, the outcome was “inactive”.

Tested on: not listed separately
Assay: qHTS Assay for Identification of Small Molecule Agonists for Thrombopoietin (TPO) Signaling Pathway (AID 917); further: potency means the concentration at half of the fitted maximal effect
Conditions: TPO signaling pathway reporter cells, agonist qHTS, stimulated with TPO at its EC50; series mostly up to 38.5 µM
In short: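 Cell-based luciferase reporter screen. Mouse Ba/F3 line stably expressing human TPO receptor; IL-3 removed overnight before plating. Co-treatment with compound and EC50 TPO (26 pM), 24 hrs at 37 C, then luminescence.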
With `O=c1[nH]c2cc([N+](=O)[O-])c([N+](=O)[O-])cc2[nH]c1=O` the Potency was “inactive”.
For `N.N.O=C(O)C1(C(=O)O)CCC1.[Pt]`, the Potency was “inactive”.
In the case of `Cc1ccc(O)c(N=Nc2ccccc2)n1`, the Potency is reported as 79.4 nM (active).
In the case of `O=C(Nc1ccccc1)c1cc([N+](=O)[O-])ccc1Cl`, the Potency is reported as 1580 nM (active).
With `COC(=O)c1c(C)[nH]c(C)c1C(=O)c1ccccc1Cc1ccccc1` the Potency was “inactive”.
For `O=C(O)c1cc(=O)c2c(Cl)cc(Cl)cc2[nH]1`, the Potency was “inactive”.

Tested on: not listed separately
Assay: Cell Viability - LYMP2-001 (AID 921);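 further: cells exposed to compound for 24 h at 37 °C; nearly all actives have a fitted effect of over 70% in size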; further: potency means the concentration at half of the fitted maximal effect
Conditions: LYMP2-001 lymphoblastoid cell viability; series mostly up to 92.2 µM
In short: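 Steps: seed 2500 lymphoblastoid cells/well; 5 hr, 37 C; add compound; 24 hr, 37 C; CellTiter-Glo reagent, 30 min room temperature; read luminescence. Concentration-response modeled by Hill equation for AC50.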
For `Nc1nc2ccc([N+](=O)[O-])cc2s1`, the Potency was “inactive”.
In the case of `O=c1cc(-c2ccccc2)oc2ccccc12`, the Potency is reported as “inactive”.
For `O=C1CN(/N=C/c2ccc([N+](=O)[O-])o2)C(=O)N1`, the Potency was “inactive”.
In the case of `O=C(O)/C=C\C(=O)O`, the Potency is reported as “inactive”.
With `Nc1ccc([N+](=O)[O-])cc1O` the Potency was “inactive”.
With `CC(C)NCC(O)COc1cccc2ccccc12` (centres undefined) the Potency was “inactive”.
With `Nc1ccc(O)c([N+](=O)[O-])c1` the Potency was “inactive”.
For `CN(C)c1ccc(C(=C2C=CC(=[N+](C)C)C=C2)c2ccccc2)cc1`, the Potency was 199 nM (active).
With `CCCOC(=O)c1ccc(O)cc1` the Potency was “inactive”.
For `CN1CCC[C@H]1c1cccnc1`, the Potency was “inactive”.
With `C#C[C@]1(O)CC[C@H]2[C@@H]3CCc4cc(O)ccc4[C@H]3CC[C@@]21C` the Potency was “inactive”.
For `O=C(O)c1cc(O)c(O)c(O)c1`, the Potency was “inactive”.
With `c1ccc2sc(SSc3nc4ccccc4s3)nc2c1` the Potency was “inactive”.
With `NCCO` the Potency was “inactive”.
For `CCCCCCCCCCCCCCCCCC(=O)O`, the Potency was “inactive”.
For `N=C1N=C(N)c2cc3ccccc3cc21`, the Potency was 39800 nM (active).
With `CC1(C)S[C@@H]2[C@H](NC(=O)[C@H](N)c3ccccc3)C(=O)N2[C@H]1C(=O)O` the Potency was “inactive”.
In the case of `Nc1ccc(O)c(C(=O)O)c1`, the Potency is reported as “inactive”.
With `CN(C)c1ccc(N=NS(=O)(=O)O)cc1` the Potency was “inactive”.
In the case of `CN(C)CCC(c1ccc(Cl)cc1)c1ccccn1` (centres undefined), the Potency is reported as “inactive”.
In the case of `COc1cc(/C=C/C(=O)CC(=O)/C=C/c2ccc(O)c(OC)c2)ccc1O`, the Potency is reported as 20000 nM (active).
With `S=c1[nH]c2ccccc2s1` the Potency was “inactive”.
For `COc1cc(CNC(=O)CCCC/C=C/C(C)C)ccc1O`, the Potency was “inactive”.
